In the library only some 3% were active in any assay of this set; here they are far more common.
MITF act: activators of MITF-driven TRPM1 promoter reporter, primary screen, cell-based, SK-MEL-5, luciferase, single point; SK-MEL-5 TRPM1-promoter luciferase, 24 h; % of positive control, neutral wells = 0; actives 0.75% (n = 300,000); activation, % at 12.5 µM;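 active means mean activation of at least 80% with every replicate also reaching 80%; inconclusive means mean reaches 80% but some replicate falls short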
Statin myotox sup: suppressors of statin myotoxicity in C2C12 myotubes, primary screen, cell-based, single point, plate reader. C2C12 myotubes + simvastatin, ATP luminescence, 48 h; scaled: DMSO 0, geranylgeraniol control 100. rescue of ATP level, % at 7.49 µM. actives 0.78% (n = 330,000);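 active means mean ATP rescue above about 67%, or every replicate alone reaching that limit, limit read from the data, passing the limit was not always enough; inconclusive means no clear call, values can overlap the other calls; inactive means mean under the limit and some replicate under it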;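 further: myotubes were challenged with 10 µM simvastatin during compound exposure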
Wnt bcat act: Wnt/beta-catenin pathway activators, primary screen, cell-based, plate reader, single point | activation, % at 9.35 µM | Wnt/beta-catenin reporter cell assay, activator | actives 1.2% (n = 300,000) | AID 743398, 2014; in the data active means activation above about 30%, passing the limit was not always enough; inconclusive means no clear call, values can overlap the other calls
esBAF inh: Bmi1 luciferase reporter increase in mESCs, primary screen, esBAF inhibitor project, mouse ES cells, Bmi1 luciferase knock-in, single point | actives 2% (n = 350,000) | 24 h; 100% = twice the neutral-well signal | reporter increase, % at 12.5 µM; in the data active means activation above about 40%; inconclusive means no clear call, values can overlap the other calls;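 further: a rise in the Bmi1 reporter signal indicates esBAF inhibition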
Numbers stand for hits; n = inactive; u = inconclusive; x = not tested or not shown.

SMILES | MITF act | Statin myotox sup | Wnt bcat act | esBAF inh
CC(OC(=O)c1cccnc1)C(=O)Nc1ccc2c(c1)OCO2 (stereo unspecified) | n | x | n | x
COc1ccccc1S(=O)(=O)N[C@@H]1C=C[C@@H](CC(=O)N2CCN(C)CC2)O[C@@H]1CO | x | n | x | n
C[C@H]1CCCCO[C@H](CN(C)S(=O)(=O)c2cccs2)[C@@H](C)CN([C@@H](C)CO)C(=O)c2cc(NS(=O)(=O)c3ccc(F)cc3)ccc2O1 | x | x | x | n
CSc1nnc(NC(=O)c2ccco2)s1 | n | n | n | n
COc1ccc(CC(=O)Nc2ccc(-c3cn4cccc(C)c4n3)cc2)cc1OC | n | n | x | n
COc1ccccc1OCc1ccc(C(=O)Nc2ccccc2)cc1 | n | n | n | 79
COc1ccc(NC(=O)Nc2ccc3c(c2)C(=O)N([C@@H](C)CO)C[C@H](C)[C@@H](CN(C)C(=O)Nc2ccc(C(F)(F)F)cc2)OCCCC[C@H](C)O3)cc1 | x | x | x | n
O=C(Nc1cccc(-n2cnnn2)c1)c1cc2ccccc2o1 | n | n | n | n
COc1cccc(C#Cc2cnc3c(c2)C(=O)N([C@@H](C)CO)C[C@H](C)[C@@H](CN(C)C)O3)c1 | x | n | x | n
CCOc1ccc(N2C(=O)C(Cl)=C(Nc3ccccc3O)C2=O)cc1 | n | n | x | 41
CCOC(=O)c1c(C=O)c(C)n(Cc2ccc(Cl)cc2)c1C | x | x | n | x
Cc1ccc(C(=O)Nc2ncccc2S(=O)(=O)c2ccccc2)cc1 | 100 | n | n | 113
C[C@@H]1CN([C@@H](C)CO)C(=O)c2cc(NC(=O)Nc3ccc(C(F)(F)F)cc3)ccc2O[C@H]1CN(C)C(=O)NC1CCCCC1 | x | n | x | n
N#Cc1ccccc1OCCN1C(=O)c2ccccc2C1=O | n | n | x | 56
CSc1ccc(CNc2ccccn2)cc1 | x | 82 | n | n
O=C(Nc1ccccc1F)N1C[C@H]2[C@@H](c3ccccc31)[C@H](CO)N2C(=O)Nc1ccccc1 | x | n | x | n
COC(=O)N=Nc1c(O)[nH]c2ccc(Br)cc12 | n | n | 53 | n
CO[C@H]1CN(C)C(=O)c2ccc(NS(=O)(=O)C3CCCCC3)cc2OC[C@@H](C)NC[C@H]1C | x | n | x | n
CCOC(=O)c1cnc(SCc2cccc(C)c2)nc1N | n | x | 40 | x
C[C@H](CO)N1C[C@H](C)[C@H](CN(C)C(=O)Nc2cccc3ccccc23)OCCCC[C@H](C)Oc2ccc(NS(=O)(=O)c3ccc(Cl)cc3)cc2C1=O | x | 135.2 | x | n
O=C(CCNC(=O)c1ccc(Br)cc1)Nc1ccc(S(=O)(=O)N2CCOCC2)cc1 | n | n | 36 | n
COc1ccc(NC(=O)N[C@@H]2CC[C@H](CCNS(=O)(=O)c3ccccc3F)O[C@@H]2CO)cc1 | x | n | x | n
COc1ccc(Cc2nc3ccc(C(=O)N4CCCC4)cc3o2)cc1 | n | n | n | 71
C[C@H]1CCCCO[C@@H](CN(C)CC2CCCCC2)[C@@H](C)CN([C@@H](C)CO)C(=O)c2cc(NC(=O)CCCN(C)C)ccc2O1 | x | n | x | n
c1ccc(-n2ncc3c(NCc4cccs4)ncnc32)cc1 | x | n | 70.7 | 45.4
SMILES | MITF act | Statin myotox sup | Wnt bcat act | esBAF inh
CC(=O)Nc1cccc(OCCCNC(=O)c2ccc(C(C)(C)C)cc2)c1 | x | n | 31 | n
Cc1sc2ncnc(N=Nc3c(O)[nH]c4ccccc34)c2c1C | n | n | n | 52
O=C1CCCC(O)=C1N=Nc1ccc2c(c1)OCO2 | n | x | 46 | x
C[C@@H]1CN([C@@H](C)CO)S(=O)(=O)c2ccc(C#CC3(O)CCCC3)cc2O[C@H]1CN(C)C(=O)Nc1ccccc1 | x | n | x | n
COc1cccc(/C(C)=N/NC(=O)c2ccc(N(C)C)cc2)c1 | n | n | x | 53
CCn1cc(SCC(=O)N2CCOCC2)c2ccccc21 | n | n | n | 52
Cc1ccc(NC(=O)C(=O)NNC(=O)c2cccs2)cc1 | n | x | n | x
Cc1ccccc1Nc1nc(N)nc(CSc2nnnn2C)n1 | n | n | n | 56
Cc1cccc(-c2ccc3ncnc(NCc4cccs4)c3c2)c1 | n | n | n | n
CCC(C)NC(=O)c1ccc2nc(Cc3ccc(OC)cc3)oc2c1 (stereo unspecified) | n | n | n | n
CC1(C)C(=O)Nc2ccccc2N1C(=O)COC(=O)C12CC3CC(CC(O)(C3)C1)C2 | n | 89 | n | n
O=c1[nH]c(Nc2ccccc2Cl)cc2ccccc12 | n | 136 | n | n
CC1=NN(C(N)=S)C(=O)C1N=Nc1ccc(F)cc1 (stereo unspecified) | n | n | n | 68
COc1ccc(-c2ccc3c(c2)[C@H]2[C@H](CCN2C(=O)c2cccc(F)c2)[C@@H](CO)N3)cc1 | x | n | x | n
COc1ccc(Nc2nc(-c3c[nH]c4ccccc34)cs2)cc1 | n | x | 39.9 | x
CO[C@H]1CN(C)C(=O)c2ccc(NC(=O)NC(C)C)cc2OC[C@H](C)N(Cc2ccc(-c3ccccn3)cc2)C[C@H]1C | x | n | x | n
O=C(Nc1nccs1)c1ccc(-c2ccc([N+](=O)[O-])cc2)o1 | n | n | n | 68.8
O=C(N/N=C/c1cccc2ccccc12)c1cccs1 | n | n | 34 | 67
O=C(NNC(=S)Nc1ccc(Cl)cc1)c1ccccc1 | n | n | n | n
CC(Cc1ccco1)NC(=O)c1ccc(C(F)(F)F)cc1 (stereo unspecified) | 128 | n | n | n
Cn1c(/C(C#N)=C(\O)c2ccc(Br)s2)nc2ccccc21 | n | n | n | 47
CN(C)CC(=O)Nc1ccc2c(c1)[C@@H]1C[C@@H](CC(=O)N3CCOCC3)O[C@H](CO)[C@@H]1O2 | x | n | x | n
O=C(Nc1cccc(F)c1)c1ccco1 | n | n | n | 45
CCc1nnc(NC(=O)c2sc3nc4cc(C)ccc4cc3c2N)s1 | x | n | x | 49
O=C(Nc1nccs1)c1ccc(-c2ccc(F)cc2)o1 | 141.8 | x | 37.4 | x
SMILES | MITF act | Statin myotox sup | Wnt bcat act | esBAF inh
Cc1noc(C)c1S(=O)(=O)Nc1cccc2c1O[C@H](CN(C)Cc1ccc(C(=O)O)cc1)[C@H](C)CN([C@H](C)CO)C2=O | x | x | x | n
Cc1ccc(-c2cn3nc(C)c(C)nc3n2)cc1 | n | n | x | n
O=C(Nc1ccsc1C(=O)O)c1ccc(Cl)cc1 | n | n | n | 61
O=C(Nc1ccccc1Cl)NC1CCCCCCC1 | n | n | n | 59
CC(=O)N(C)c1ccc(OCC(O)COc2ccc(N(C)C(C)=O)cc2)cc1 | n | 125 | x | n
O=C(Nc1cccs1)NC1CCCC1 | n | 109 | n | n
O=C(COc1ccc(Cl)cc1Cl)NC(=O)NC1CCCC1 | 126.6 | n | n | 48.0
O=c1c2ccccc2nnn1CCc1ccccc1 | x | n | 43 | n
Cc1nnc(NC(=O)c2ccc(-c3ccc(Cl)cc3)o2)s1 | n | n | n | n
O=C(CC1CC2CCC1C2)Nc1nc(-c2ccccn2)cs1 (stereo unspecified) | n | x | n | x
CCC(CC)c1nnc(NC(=O)C2COc3ccccc3O2)s1 (stereo unspecified) | n | n | x | n
CC(C)(C)NC(=O)Nc1ccc2nccnc2c1 | n | n | x | 52
COc1cc(-c2ccc3oc(-c4ccsc4)cc3c2)cc(OC)c1OC | n | n | n | n
COCC#Cc1ccc2c(c1)O[C@H](CN(C)C(=O)NC(C)C)[C@H](C)CN([C@@H](C)CO)S2(=O)=O | x | n | x | n
O=C(COC(=O)C1CCN(S(=O)(=O)c2cccc3cccnc23)CC1)c1ccc(F)cc1 | n | 96.1 | x | n
CCCNC(=O)[C@@H]1[C@@H](CO)[C@@H]2Cn3c(ccc(-c4ccccc4OC)c3=O)[C@@H]2N1C(=O)CC | x | n | x | n
O=C(C[C@@H]1C=C[C@@H](NC(=O)Nc2cc(F)ccc2F)[C@@H](CO)O1)Nc1ccccc1 | x | n | x | n
CC(=O)Nc1ccc2nc(-c3ccncc3)[nH]c2c1 | n | n | n | n

Screens from PubChem.
